Screen size: about 320,000 compounds; about 2,100 (0.66%) were called active. About 53% were inconclusive and are not listed. This is one part of a sample in which actives are shown more often than they occur. Calls come from the whole dose curve; as a rule, active = well fitted inhibition curve with a large enough effect in the signal ratio, with a control signal flat (not every such curve was filed as active); inconclusive = small, poorly fitted or top-dose-only effect, or effect the other way, or a change in a side signal; inactive = flat fitted curve, though single readings scatter; the % refers to the signal ratio.
Assay: qHTS Assay for Lipid Storage Modulators in Drosophila S3 Cells;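 for cell number change: cells counted by Cell Tracker Red CMTPX staining in the red channel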; for lipid storage change, negative = inhibition: % is set by controls: 0 for no effect and ±100 for the full control effect
Details: BODIPY lipid droplet fluorescence, 18-24 h, cells fed with added oleic acid; cell number change: measured here: cell count max response; series mostly up to 46.1 µM; lipid storage change, negative = inhibition: at the top concentration
Outline: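 Drosophila S3 cells got compounds at several concentrations plus oleic acid (400 uM solution). Laser-scanning cytometry with 488 nm excitation read lipid droplets at 500-530 nm and cells at 575-640 nm. Percent activity was relative to 20 uM Triacsin C.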
With `O=C(CSc1ccc(Cl)cc1)Nc1ncccn1` the “lipid storage change, negative = inhibition” value was -22.8% (inactive) and the cell number change was 8.97%.
For `Cc1ccccc1NS(=O)(=O)c1ccc(C)c(C(=O)N2CCOCC2)c1`, the “lipid storage change, negative = inhibition” value was 10.2% (inactive) and the cell number change was 1.29%.
With `O=C(O)CC12CC3CC(C1)CC(n1ncc(NCc4ccc5c(c4)OCO5)c(Cl)c1=O)(C3)C2` the “lipid storage change, negative = inhibition” value was 2.72% (inactive) and the cell number change was 16.3%.
In the case of `COc1cc(/C=C/C(=O)OCC(=O)N(C)C2CCS(=O)(=O)C2)ccc1OC(F)F` (stereo not drawn), the “lipid storage change, negative = inhibition” value was -10.5% (inactive) and the cell number change was 9.45%.
For `COc1ccc([N+](=O)[O-])cc1NC(=S)NC(C)=O`, the “lipid storage change, negative = inhibition” value was -18.5% (inactive) and the cell number change was 0.615%.
For `COc1ccccc1C1NC(=O)NC(C)=C1C(=O)OC1CCCCC1` (stereo not drawn), the “lipid storage change, negative = inhibition” value was -7.89% (inactive) and the cell number change was -18.5%.
For `O=C(CN1C(=O)NC(Cc2ccccc2)C1=O)Nc1ccc(OC(F)(F)F)cc1` (stereo not drawn), the Potency was 23.1 µM (active) and the cell number change was -11.8%.
With `CS(=O)(=O)Nc1ccc(S(=O)(=O)NCCc2ccccc2)cc1` the “outcome” value was “inactive”.
With `CCN(CC)N=Nc1ccc(S(N)(=O)=O)cc1` the “lipid storage change, negative = inhibition” value was 14.8% (inactive) and the cell number change was -10.8%.
With `Cc1ccc(S(=O)(=O)NNC2=NS(=O)(=O)c3ccccc32)c(C)c1` the “lipid storage change, negative = inhibition” value was 6.11% (inactive) and the cell number change was -0.377%.
With `O=C(CSc1nnc([C@@H]2CCCN2)o1)c1ccc(Cl)cc1` the “lipid storage change, negative = inhibition” value was 14.1% (inactive) and the cell number change was 3.48%.
In the case of `C/C(=N\NC(=O)Cc1cccn1C)c1ccc([N+](=O)[O-])cc1`, the “lipid storage change, negative = inhibition” value was 8.91% (inactive) and the cell number change was 2.69%.
With `COc1ccc(OC)c(Nc2nc3nonc3nc2N2CCCC(C)C2)c1` (stereo not drawn) the “outcome” value was “inactive” and the cell number change was 7.7%.
In the case of `Cc1cc(-n2c(C)cc(C(=O)COc3ccc4ccc(=O)oc4c3)c2C)no1`, the “outcome” value was “inactive” and the cell number change was -3.86%.
With `CC(C)CN1CCN(Cc2cccn2-c2ccc(Cl)cn2)CC1CCO` (stereo not drawn) the “lipid storage change, negative = inhibition” value was 5.56% (inactive) and the cell number change was 10.5%.
For `COc1ccccc1-n1cnnc1SCC(=O)N1CCN(C(=O)c2ccco2)CC1`, the “lipid storage change, negative = inhibition” value was 1.02% (inactive) and the cell number change was 21.6%.
With `O=C(CN1C(=O)C(=O)N(C2CCCC2)C1=O)NCCc1ccc(Cl)cc1Cl` the Potency was 4.11 µM (active) and the cell number change was -0.378%.
In the case of `CC(NC(=O)CCl)c1ccc(Cl)c(Cl)c1` (stereo not drawn), the Potency was 23.1 µM (active) and the cell number change was -24.5%.
With `Cc1ccc(CSCc2ccc(C(=O)NCCCN3CCOCC3)o2)cc1` the “lipid storage change, negative = inhibition” value was -1.21% (inactive).
In the case of `O=C(CSc1ncnc2nc[nH]c12)c1ccc(Cl)cc1`, the “lipid storage change, negative = inhibition” value was 4.43% (inactive) and the cell number change was -11.7%.
In the case of `O=S(=O)(NCc1ccccc1)c1ccc(Cl)cc1`, the “lipid storage change, negative = inhibition” value was -5.46% (inactive) and the cell number change was -16.1%.
With `COc1ccccc1N=Nc1c(C)[nH]n(-c2ccccc2)c1=O` the Potency was 14.6 µM (active) and the cell number change was 0.338%.
With `Cc1ccc(CSCCNS(=O)(=O)c2ccc([N+](=O)[O-])cc2)cc1` the “lipid storage change, negative = inhibition” value was 15.8% (inactive).
In the case of `O=C(N/C(=C/c1ccccc1)C(=O)N1CCCCCC1)c1ccccc1`, the “lipid storage change, negative = inhibition” value was 0.572% (inactive) and the cell number change was 10.3%.
For `CCOC(=O)c1c(S(=O)(=O)NCC(=O)Nc2ccc(OC)cc2)c(C)n(C)c1C`, the “lipid storage change, negative = inhibition” value was 23.4% (inactive).
With `Cc1cccn2c(=O)c(/C=C(\C#N)S(=O)(=O)c3ccccc3)c(Oc3ccc(Cl)cc3)nc12` the “lipid storage change, negative = inhibition” value was 2.66% (inactive) and the cell number change was -10.2%.
With `CCOc1ccc(CC(C(N)=O)C(N)=O)cc1CN(C)C` the “outcome” value was “inactive” and the cell number change was -1.24%.
With `CN(CC(=O)O)S(=O)(=O)c1ccc(F)cc1` the “lipid storage change, negative = inhibition” value was -2.19% (inactive) and the cell number change was 12.3%.
With `O=C(NC(=S)NCc1ccco1)c1ccccc1` the “lipid storage change, negative = inhibition” value was 7.18% (inactive) and the cell number change was 2.74%.
With `O=C(Nc1ccc(Cl)cc1)C1C2CCC3C(CCC21)C3(Cl)Cl` (stereo not drawn) the “lipid storage change, negative = inhibition” value was 14.4% (inactive) and the cell number change was -4.94%.
In the case of `COc1ccc(CNC(=O)c2noc(C(C)C)c2[N+](=O)[O-])cc1`, the “outcome” value was “inactive” and the cell number change was 2.44%.
For `O=C(NCCCNC(=O)c1ccccc1Br)c1ccccc1Br`, the “lipid storage change, negative = inhibition” value was -4.06% (inactive) and the cell number change was -12.7%.
For `CCCCN(CC)C(=O)c1oc2ccc(S(=O)(=O)N3CCCC3)cc2c1C`, the Potency was 11.6 µM (active) and the cell number change was -20.1%.
For `COC(=O)c1ccc(COC(=O)Cc2n[nH]c(=O)c3ccccc23)cc1`, the “outcome” value was “inactive”.
In the case of `CSc1cccc(NC(=O)C(C)NS(=O)(=O)c2ccc(F)cc2)c1` (stereo not drawn), the “outcome” value was “inactive”.
With `COc1cc(C(=O)Oc2ccc(C(=S)N3CCOCC3)cc2)cc(OC)c1OC` the “lipid storage change, negative = inhibition” value was -15.9% (inactive) and the cell number change was -0.493%.
For `COc1cc(OC)c(OC)cc1CN1CCCC(C(=O)N2CCCCC2)C1` (stereo not drawn), the “lipid storage change, negative = inhibition” value was 0.198% (inactive) and the cell number change was -0.267%.
In the case of `COc1cccc(CN2CCSCC2)c1OC`, the “lipid storage change, negative = inhibition” value was 2.57% (inactive) and the cell number change was 10.1%.
In the case of `COC(=O)CN1C(=O)N/C(=C/c2ccc(OC)cc2)C1=O`, the “lipid storage change, negative = inhibition” value was -9.61% (inactive) and the cell number change was -7.72%.
In the case of `COc1ccc(NC(=O)C2CCCCN2N)cc1OC` (stereo not drawn), the “lipid storage change, negative = inhibition” value was -0.29% (inactive) and the cell number change was -2.19%.
In the case of `CCCC(=O)Nc1ccc2oc(=O)ccc2c1`, the “outcome” value was “inactive” and the cell number change was -4.63%.
For `Cc1cc(=O)oc2cc(Oc3ccc(C(N)=O)cc3[N+](=O)[O-])ccc12`, the “lipid storage change, negative = inhibition” value was 0.639% (inactive) and the cell number change was 5.31%.
With `O=C(OC1CCOC1=O)c1cc(-c2cccc(Br)c2)nc2ccccc12` (stereo not drawn) the “lipid storage change, negative = inhibition” value was 4.32% (inactive) and the cell number change was 21.7%.
For `O=C(c1cccc(Br)c1)N1CCCc2ccccc21`, the Potency was 0.82 µM (active) and the cell number change was -21.4%.
For `CSc1ccc(C2C(C(=O)c3ccco3)=C(O)C(=O)N2c2nnc(SC)s2)cc1` (stereo not drawn), the Potency was 7.31 µM (active) and the cell number change was -24.7%.
In the case of `O=C(CCCN1C(=O)/C(=C/c2cccs2)SC1=S)NNC(=O)c1ccccc1O`, the Potency was 6.51 µM (active) and the cell number change was -24.1%.
For `COCCOc1ccc(C(F)(F)F)cc1NC(=O)COC(=O)c1c(C)noc1C`, the “lipid storage change, negative = inhibition” value was -14% (inactive) and the cell number change was -13.3%.
Potency is the fitted concentration of half-maximal effect.
